Measurements: the supplement of paper PMC10849652
Targets with a hit are over-represented here; the source holds about 8,800 in all. About 0.5% of all pairs of compound and target were hits. Unmarked numbers belong to inactive results.

Compound: COc1cc2ncnc(Nc3ccc(F)c(Cl)c3)c2cc1OCCCN1CCOCC1 [gefitinib]
Assay: log2 fold change, soluble protein after heating vs DMSO (PISA); higher = thermal stabilisation; K562 lysate, 10 uM; active = over 0.2 and 3.5 SD of the protein, either way, in both replicates (recomputed)
Outline: (§1)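 Soluble protein was defined as the supernatant remaining after 21,000xg for 90 min, following pooling of heated aliquots and adjustment to 0.5% NP-40 at 4°C. Before that, crude K562 extract at 1 mg/mL protein in PBS pH 7.4 with 1 mM MgCl2 was treated with 10 μM compound for 30 min and heated for 3 min across 48°C-58°C. Quantification used TMTpro 16plex LC-MS/MS with channel sums equalised, and values are log-two fold changes in thermal stability relative to solvent controls from duplicates.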

Chain of UniProt Q9BUK0 (Q9BUK0 whole entry, looked up): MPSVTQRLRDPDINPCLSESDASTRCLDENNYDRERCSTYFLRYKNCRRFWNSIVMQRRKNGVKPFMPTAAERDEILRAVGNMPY
Chain of UniProt Q9UQ88 (Q9UQ88 whole entry, looked up): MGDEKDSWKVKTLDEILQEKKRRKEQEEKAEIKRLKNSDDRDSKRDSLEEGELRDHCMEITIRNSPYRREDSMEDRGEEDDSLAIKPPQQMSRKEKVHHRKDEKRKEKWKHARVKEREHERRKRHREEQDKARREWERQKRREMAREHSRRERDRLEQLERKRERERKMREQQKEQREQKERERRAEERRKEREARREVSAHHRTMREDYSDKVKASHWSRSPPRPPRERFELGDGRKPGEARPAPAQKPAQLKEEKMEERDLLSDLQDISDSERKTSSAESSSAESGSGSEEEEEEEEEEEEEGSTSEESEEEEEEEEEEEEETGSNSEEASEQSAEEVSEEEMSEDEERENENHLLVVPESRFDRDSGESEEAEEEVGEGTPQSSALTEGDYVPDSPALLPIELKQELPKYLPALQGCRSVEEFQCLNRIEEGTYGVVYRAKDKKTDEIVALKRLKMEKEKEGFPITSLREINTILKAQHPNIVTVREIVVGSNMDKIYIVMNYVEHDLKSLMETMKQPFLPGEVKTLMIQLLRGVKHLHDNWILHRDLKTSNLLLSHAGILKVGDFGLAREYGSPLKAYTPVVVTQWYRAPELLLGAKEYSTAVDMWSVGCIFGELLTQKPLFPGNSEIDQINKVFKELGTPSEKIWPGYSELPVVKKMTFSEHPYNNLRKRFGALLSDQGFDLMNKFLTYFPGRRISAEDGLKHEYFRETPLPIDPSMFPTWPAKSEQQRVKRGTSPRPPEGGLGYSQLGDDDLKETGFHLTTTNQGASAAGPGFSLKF
Chain of UniProt P55210 (P55210 whole entry, looked up): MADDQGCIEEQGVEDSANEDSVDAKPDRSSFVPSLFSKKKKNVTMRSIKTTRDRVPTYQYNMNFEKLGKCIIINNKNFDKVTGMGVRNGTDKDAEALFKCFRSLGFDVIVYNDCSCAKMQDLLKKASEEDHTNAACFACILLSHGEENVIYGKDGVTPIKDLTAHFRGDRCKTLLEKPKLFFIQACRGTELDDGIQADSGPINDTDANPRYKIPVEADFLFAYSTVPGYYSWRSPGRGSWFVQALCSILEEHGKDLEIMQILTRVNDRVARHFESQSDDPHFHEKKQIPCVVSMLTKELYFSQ
Chain of UniProt Q15059 (Q15059 whole entry, looked up): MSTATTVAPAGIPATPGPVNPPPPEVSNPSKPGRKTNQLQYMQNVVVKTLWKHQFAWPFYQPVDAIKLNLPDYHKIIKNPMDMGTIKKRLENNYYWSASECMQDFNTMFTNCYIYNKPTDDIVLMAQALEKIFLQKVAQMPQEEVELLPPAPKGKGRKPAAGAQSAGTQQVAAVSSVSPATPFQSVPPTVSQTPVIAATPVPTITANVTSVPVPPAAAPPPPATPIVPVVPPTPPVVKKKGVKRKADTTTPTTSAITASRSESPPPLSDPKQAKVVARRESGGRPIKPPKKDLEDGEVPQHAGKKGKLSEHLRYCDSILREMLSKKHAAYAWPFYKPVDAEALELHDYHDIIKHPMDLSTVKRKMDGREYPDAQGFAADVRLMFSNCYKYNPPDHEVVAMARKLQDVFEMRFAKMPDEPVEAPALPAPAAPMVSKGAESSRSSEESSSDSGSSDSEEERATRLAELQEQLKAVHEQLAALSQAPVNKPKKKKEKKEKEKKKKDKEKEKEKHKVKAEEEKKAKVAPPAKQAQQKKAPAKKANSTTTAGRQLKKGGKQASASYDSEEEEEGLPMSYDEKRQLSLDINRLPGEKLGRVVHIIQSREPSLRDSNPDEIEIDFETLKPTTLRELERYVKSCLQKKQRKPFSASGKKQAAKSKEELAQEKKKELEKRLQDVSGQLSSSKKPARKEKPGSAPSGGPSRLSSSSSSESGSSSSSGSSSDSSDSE
Chain of UniProt Q9BYV8 (Q9BYV8 whole entry, looked up): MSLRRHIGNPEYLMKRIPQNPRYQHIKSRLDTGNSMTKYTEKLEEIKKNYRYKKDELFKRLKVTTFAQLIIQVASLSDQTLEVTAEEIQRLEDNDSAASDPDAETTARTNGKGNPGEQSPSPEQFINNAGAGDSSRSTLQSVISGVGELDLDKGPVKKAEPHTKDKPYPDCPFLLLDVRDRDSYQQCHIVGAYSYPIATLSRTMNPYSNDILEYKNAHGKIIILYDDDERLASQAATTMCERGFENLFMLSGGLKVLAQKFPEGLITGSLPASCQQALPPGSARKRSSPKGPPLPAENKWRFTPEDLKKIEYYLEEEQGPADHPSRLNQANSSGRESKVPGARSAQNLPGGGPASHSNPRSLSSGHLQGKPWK
Chain of UniProt Q9C0D2 (Q9C0D2 whole entry, looked up): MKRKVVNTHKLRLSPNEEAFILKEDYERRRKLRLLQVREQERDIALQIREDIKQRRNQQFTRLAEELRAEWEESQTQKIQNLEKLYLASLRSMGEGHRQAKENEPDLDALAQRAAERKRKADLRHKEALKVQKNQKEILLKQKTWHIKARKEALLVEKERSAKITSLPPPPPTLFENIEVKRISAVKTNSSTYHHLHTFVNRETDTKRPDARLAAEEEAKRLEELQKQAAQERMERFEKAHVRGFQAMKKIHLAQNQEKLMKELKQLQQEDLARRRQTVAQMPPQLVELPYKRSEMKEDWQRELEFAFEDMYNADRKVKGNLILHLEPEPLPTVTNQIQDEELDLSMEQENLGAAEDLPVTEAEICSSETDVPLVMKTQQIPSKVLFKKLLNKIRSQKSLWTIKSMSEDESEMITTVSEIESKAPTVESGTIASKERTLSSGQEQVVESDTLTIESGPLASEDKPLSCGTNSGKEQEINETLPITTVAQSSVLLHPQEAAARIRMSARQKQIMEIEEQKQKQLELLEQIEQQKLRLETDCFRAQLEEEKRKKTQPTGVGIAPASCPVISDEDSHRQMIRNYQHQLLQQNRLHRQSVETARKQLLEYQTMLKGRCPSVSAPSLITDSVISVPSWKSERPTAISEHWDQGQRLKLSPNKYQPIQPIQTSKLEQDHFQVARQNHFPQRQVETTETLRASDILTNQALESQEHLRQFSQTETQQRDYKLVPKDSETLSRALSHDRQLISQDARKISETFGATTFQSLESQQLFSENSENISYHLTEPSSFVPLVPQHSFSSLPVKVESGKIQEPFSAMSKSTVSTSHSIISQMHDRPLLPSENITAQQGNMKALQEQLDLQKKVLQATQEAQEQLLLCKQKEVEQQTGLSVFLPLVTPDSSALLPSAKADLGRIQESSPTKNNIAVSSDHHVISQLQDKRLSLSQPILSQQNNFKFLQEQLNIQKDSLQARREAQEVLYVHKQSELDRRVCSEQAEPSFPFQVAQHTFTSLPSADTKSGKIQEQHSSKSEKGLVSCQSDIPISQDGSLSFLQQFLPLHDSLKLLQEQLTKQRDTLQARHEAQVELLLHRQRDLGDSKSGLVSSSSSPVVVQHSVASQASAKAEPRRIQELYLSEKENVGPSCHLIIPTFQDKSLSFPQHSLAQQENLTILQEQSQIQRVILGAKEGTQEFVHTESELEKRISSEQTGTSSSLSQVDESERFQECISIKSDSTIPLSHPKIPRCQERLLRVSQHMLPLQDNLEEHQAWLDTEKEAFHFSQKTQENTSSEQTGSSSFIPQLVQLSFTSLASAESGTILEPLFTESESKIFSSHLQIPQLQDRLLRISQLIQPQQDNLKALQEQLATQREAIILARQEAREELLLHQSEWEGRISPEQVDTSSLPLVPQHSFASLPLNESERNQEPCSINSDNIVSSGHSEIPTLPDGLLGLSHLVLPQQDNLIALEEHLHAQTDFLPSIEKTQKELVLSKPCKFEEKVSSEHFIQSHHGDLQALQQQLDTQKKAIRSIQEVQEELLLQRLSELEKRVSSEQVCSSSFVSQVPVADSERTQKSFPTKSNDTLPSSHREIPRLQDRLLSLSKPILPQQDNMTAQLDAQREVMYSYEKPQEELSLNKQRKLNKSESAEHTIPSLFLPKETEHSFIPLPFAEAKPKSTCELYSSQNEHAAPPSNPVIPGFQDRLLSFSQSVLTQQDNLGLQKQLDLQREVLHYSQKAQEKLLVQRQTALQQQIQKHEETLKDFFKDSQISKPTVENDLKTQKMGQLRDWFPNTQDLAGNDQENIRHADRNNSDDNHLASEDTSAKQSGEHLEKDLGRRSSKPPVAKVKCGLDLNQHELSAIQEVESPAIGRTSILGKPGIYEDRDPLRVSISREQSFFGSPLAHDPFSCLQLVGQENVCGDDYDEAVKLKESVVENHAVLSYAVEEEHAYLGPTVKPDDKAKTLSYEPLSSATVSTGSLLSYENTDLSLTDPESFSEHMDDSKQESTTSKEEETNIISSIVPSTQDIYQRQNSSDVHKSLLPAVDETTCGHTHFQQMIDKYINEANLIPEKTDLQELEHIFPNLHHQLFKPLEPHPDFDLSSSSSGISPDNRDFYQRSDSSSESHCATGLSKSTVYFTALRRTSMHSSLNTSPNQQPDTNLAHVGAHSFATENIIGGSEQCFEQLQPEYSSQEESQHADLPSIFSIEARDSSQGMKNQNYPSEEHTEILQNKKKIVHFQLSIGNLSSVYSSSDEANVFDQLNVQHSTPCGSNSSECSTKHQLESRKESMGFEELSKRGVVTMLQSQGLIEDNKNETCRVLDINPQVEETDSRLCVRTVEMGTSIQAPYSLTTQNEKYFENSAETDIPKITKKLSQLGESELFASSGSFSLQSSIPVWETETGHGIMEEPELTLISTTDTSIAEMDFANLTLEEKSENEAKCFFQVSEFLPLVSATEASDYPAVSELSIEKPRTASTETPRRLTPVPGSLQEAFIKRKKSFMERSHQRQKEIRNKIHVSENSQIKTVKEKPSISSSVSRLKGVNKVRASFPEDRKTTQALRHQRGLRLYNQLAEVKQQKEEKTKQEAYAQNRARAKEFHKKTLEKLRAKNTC
Chain of UniProt Q7Z4R8 (Q7Z4R8 whole entry, looked up): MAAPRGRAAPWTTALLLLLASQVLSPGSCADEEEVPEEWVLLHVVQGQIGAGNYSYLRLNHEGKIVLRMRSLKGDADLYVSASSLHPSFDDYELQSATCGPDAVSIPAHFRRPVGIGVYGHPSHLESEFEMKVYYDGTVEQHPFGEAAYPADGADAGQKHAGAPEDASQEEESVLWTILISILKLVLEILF

Target	log2 fold change
C3AR1 (UniProt Q16581)	0.053
CCND3 (UniProt P30281)	0.201
CANX (UniProt D6RHJ3)	-0.242
CASP7 isoform 3 (UniProt P55210)	0.108
CDK11A (UniProt Q9UQ88)	0
CDCA8 (UniProt Q53HL2)	0.04
CAMK2B (UniProt Q13554)	0.026
CDC14A isoform 2 (UniProt Q9UNH5)	0.078
CEP57L1 (UniProt Q8IYX8)	-0.038
BAHCC1 (UniProt Q9P281)	0.095
CENPV (UniProt Q7Z7K6)	0.789
CARHSP1 (UniProt H3BNU9)	-0.213
CEP41 (UniProt Q9BYV8)	0.011
CDK16 isoform 2 (UniProt Q00536)	-0.026
CEP295 isoform 3 (UniProt Q9C0D2)	-0.041
CAPNS1 (UniProt U3KPR7)	0.165
CHCHD7 isoform 4 (UniProt Q9BUK0)	0.118
BRD3 (UniProt Q15059)	-0.15
CDC25A (UniProt P30304)	-0.002
CHD4, A0A2R8Y521	0.167
BMT2 (UniProt Q1RMZ1)	-0.27

Compound: CS(=O)(=O)CCNCc1ccc(-c2ccc3ncnc(Nc4ccc(OCc5cccc(F)c5)c(Cl)c4)c3c2)o1 [lapatinib]
Assay: as above
Outline: as §1

Target	log2 fold change
CDKL5 (UniProt O76039)	-0.207
CANX (UniProt D6RHJ3)	-0.017
CASP7 isoform 3 (UniProt P55210)	-0.055
CDK11A (UniProt Q9UQ88)	0.104
CAMK2B (UniProt Q13554)	0.024
CCAR2 (UniProt G3V119)	-0.12
CDC14A isoform 2 (UniProt Q9UNH5)	0.062
BAHCC1 (UniProt Q9P281)	-0.117
C6orf120 (UniProt Q7Z4R8)	-0.113
CARHSP1 (UniProt H3BNU9)	-0.101
CEP41 (UniProt Q9BYV8)	-0.017
CDK16 isoform 2 (UniProt Q00536)	0.046
CEP295 isoform 3 (UniProt Q9C0D2)	-0.038
CAPNS1 (UniProt U3KPR7)	-0.052
ATE1 (UniProt O95260)	-0.03
CHCHD7 isoform 4 (UniProt Q9BUK0)	0.079
BRD3 (UniProt Q15059)	0.014
CAPNS1 (UniProt K7ES78)	0.162
CDC25A (UniProt P30304)	-0.016
BICRA (UniProt Q9NZM4)	-0.099
C16orf70 (UniProt Q9BSU1)	-0.002
CHD4, A0A2R8Y521	0.025

Compound: CS(=O)(=O)N1CCN(Cc2cc3nc(-c4cccc5[nH]ncc45)nc(N4CCOCC4)c3s2)CC1 [pictilisib]
Assay: as above
Outline: as §1

Target	log2 fold change
C3AR1 (UniProt Q16581)	-0.023
CCND3 (UniProt P30281)	-0.01
CASP7 isoform 3 (UniProt P55210)	0.037
CDK11A (UniProt Q9UQ88)	-0.02
CDCA8 (UniProt Q53HL2)	0.072
ATG4D (UniProt Q86TL0)	-0.054
CAMK2B (UniProt Q13554)	0.053
B3GALT6 (UniProt Q96L58)	-0.047
CASC1 (UniProt Q6TDU7)	-0.06
CEP128 (UniProt Q6ZU80)	-0.123
CEP57L1 (UniProt Q8IYX8)	0.076
C6orf120 (UniProt Q7Z4R8)	0.032
CCP110 (UniProt O43303)	-0.085
CENPV (UniProt Q7Z7K6)	0.02
CARHSP1 (UniProt H3BNU9)	-0.186
CEP41 (UniProt Q9BYV8)	0.039
ATPSCKMT (UniProt Q6P4H8)	-0.113
CEP295 isoform 3 (UniProt Q9C0D2)	0.057
CAPNS1 (UniProt U3KPR7)	-0.083
ATE1 (UniProt O95260)	-0.047
CHCHD7 isoform 4 (UniProt Q9BUK0)	0.06
BRD3 (UniProt Q15059)	0.004
BICRA (UniProt Q9NZM4)	0.052
C8orf88 (UniProt P0DMB2)	0.028
C16orf70 (UniProt Q9BSU1)	-0.076
CCDC130 (UniProt P13994)	-0.003
